# SKKanGAS inh = S. pyogenes SKKanGAS growth inhibitors in kanamycin, primary screen, streptokinase expression inhibitor project, SKKanGAS strain, BacTiter-Glo luminescence; 6 h; inhibition, % at 7.5 µM; 300,000 compounds, 1.3% hits; AID 1662, 2009;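 active means mean replicate score, as percent of positive control median, at least 50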;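 further: strain carries kanamycin resistance gene driven by streptokinase promoter and grows in 40 µg/ml kanamycin; loss of luminescence reflects streptokinase promoter inhibition or plain growth inhibition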
# GRIN3A LBD mod = binders of NR3A ligand-binding domain, primary screen, biophysical, differential scanning fluorimetry, uHTS. Tm shift relative to glycine control, % at 25 µM. NR3A LBD differential scanning fluorimetry, Tm shift; 0% = protein alone, 100% = glycine-bound protein. 340,000 compounds, 2.5% hits;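 active means melting temperature shift of at least 10% of the positive control shift, at one fixed dose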
# CSC inhib = cancer stem cell viability inhibitors, primary screen, luminescence | AID 2717, 2010 | 300,000 compounds, 1.1% hits | inhibition, % at 7.5 µM | cancer stem cell-like cells viability; in the data active means inhibition above about 75%; tested in HMLE shEcad cells
# Mdm2-MdmX inh = inhibitors of human Mdm2-MdmX association, primary screen, cell-based, luminescence, split luciferase, SaOS-2, uHTS; 330,000 compounds, 3% hits; SaOS-2 split-luciferase Mdm2/MdmX complementation; Protein Mdm4 (Homo sapiens) + E3 ubiquitin-protein ligase Mdm2 (Homo sapiens), …; inhibition, % at 8 µM;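 active means inhibition of at least 50% at 8 µM in the primary screen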
# Target sequence (O15151 whole entry, looked up): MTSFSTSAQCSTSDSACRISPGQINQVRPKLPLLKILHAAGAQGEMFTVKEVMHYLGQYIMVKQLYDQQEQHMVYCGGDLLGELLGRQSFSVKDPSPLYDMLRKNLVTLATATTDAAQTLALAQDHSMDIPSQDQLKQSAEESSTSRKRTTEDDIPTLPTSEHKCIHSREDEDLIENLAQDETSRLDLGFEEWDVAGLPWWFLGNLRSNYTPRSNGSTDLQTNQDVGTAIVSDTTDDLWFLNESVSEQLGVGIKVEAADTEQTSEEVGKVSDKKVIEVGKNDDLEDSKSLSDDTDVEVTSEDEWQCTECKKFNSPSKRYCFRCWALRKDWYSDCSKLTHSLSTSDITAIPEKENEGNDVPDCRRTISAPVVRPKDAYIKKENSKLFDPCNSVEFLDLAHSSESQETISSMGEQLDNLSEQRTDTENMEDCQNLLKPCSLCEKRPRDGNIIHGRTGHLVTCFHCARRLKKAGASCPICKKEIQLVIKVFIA
# Target sequence (Q00987 whole entry, looked up): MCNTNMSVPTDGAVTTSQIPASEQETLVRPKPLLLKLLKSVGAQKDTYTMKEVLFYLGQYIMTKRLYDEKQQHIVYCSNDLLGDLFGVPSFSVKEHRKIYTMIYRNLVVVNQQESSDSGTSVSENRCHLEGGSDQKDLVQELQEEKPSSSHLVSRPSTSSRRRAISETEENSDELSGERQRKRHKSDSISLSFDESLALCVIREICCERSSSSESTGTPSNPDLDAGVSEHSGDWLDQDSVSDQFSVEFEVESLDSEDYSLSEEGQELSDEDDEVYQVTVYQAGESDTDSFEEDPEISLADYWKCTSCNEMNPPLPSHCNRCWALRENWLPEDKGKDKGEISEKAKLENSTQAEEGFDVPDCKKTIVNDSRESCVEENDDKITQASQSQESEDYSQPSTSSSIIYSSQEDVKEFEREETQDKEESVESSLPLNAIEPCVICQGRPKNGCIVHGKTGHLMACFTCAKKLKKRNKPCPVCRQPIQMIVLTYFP
# MPTP block = mitochondrial permeability transition pore inhibitors, primary screen, biochemical, isolated mouse mitochondria, absorbance. Ca2+ swelling absorbance, 30 min. 360,000 compounds, 1.4% hits. inhibition, % at 10 µM;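 active means inhibition of 50% or more, scaled per plate between neutral and stimulator controls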
# Beta cell apopt = inhibitors of cytokine-induced beta cell apoptosis, primary screen, luminescence; INS-1E cytokine-induced death, ATP luminescence, 48 h; percent of positive-control rescue, neutral wells zero; protection from apoptosis, % (concentration not given with the values); 300,000 compounds, 0.8% hits;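 active means Every replicate reaches about 75%, or at least half do and their mean reaches it too, limit read from the data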;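 further: higher means more ATP so stronger rescue from cytokine killing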
# Hits are given with their value; . = inactive; / = no result given. Hits are enriched below; roughly 6.9% of the tested compounds scored in any of these assays.
SMILES,SKKanGAS inh,GRIN3A LBD mod,CSC inhib,Mdm2-MdmX inh,MPTP block,Beta cell apopt
ON=C1c2ccccc2-c2ccc(Br)cc21,/,.,/,/,.,/
Nc1nnnn1/N=C/c1ccccc1OCc1ccccc1,.,.,.,.,.,.
Cc1occc1C(=O)N/N=C/c1ccc2c(c1)OCO2,.,.,.,.,.,76
COc1ccc(NS(=O)(=O)c2cccc(C(=O)N/N=C(\C)c3ccc(-n4ccnc4)cc3)c2)cc1,.,.,95,.,.,.
Cc1cccc(NC(=O)CCc2ccc(N3C(N)=NC(N)=NC3(C)C)cc2)c1,/,/,/,/,.,/
COc1ccc(C(=O)/C=C/c2cn(CN3CCN(C)CC3)c3ccccc23)cc1,/,35.6,.,.,.,.
CCS(=O)(=O)C1=NN2C(=N)/C(=C\c3ccc(OCCOc4cccc(OC)c4)c(OC)c3)C(=O)N=C2S1,.,15,.,/,.,.
O=C(COC(=O)c1ccc2c(c1)C(=O)N(Cc1ccco1)C2=O)NCC(F)(F)F,.,.,.,.,.,.
CC1=C(/C=C/C(C)=N\NC(=O)c2ccncc2)C(C)(C)CCC1,57,.,.,.,.,.
O=C(Nc1cccc(Cl)c1)c1nc[nH]c1C(=O)NCc1ccccc1,/,17,.,.,.,.
CC(C)(C)c1nn(-c2ccccc2)c2nc(Cl)c(C=O)cc12,.,.,.,.,.,.
CCOCCn1ccc2c(OCC(=O)Nc3cc(OC)ccc3OC)cccc2c1=O,.,11.4,.,.,.,/
COc1cc(-c2nc(-c3ccc(NC(=O)c4ccc(Br)o4)cc3)no2)cc(OC)c1OC,.,21,77,.,.,.
COc1ccc(OC)c2c(C)c(C)[nH]c12,.,10,.,.,.,.
O=C(NCCN1CCCCC1)Nc1ccc(F)cc1F,.,.,.,.,.,.
O=C(CCCN1C(=O)S/C(=C\C=C\c2ccccc2)C1=O)Nc1ccc(C(=O)O)cc1,.,.,.,.,.,.
Cc1ccc(OCC(O)CNC2CCCC2)c(C)c1 (configuration not stated),.,.,.,.,.,.
Cc1cccnc1NC(=O)CCNC(=O)c1ccccc1Cl,.,.,.,.,.,.
CC(=O)c1ccc(NS(=O)(=O)c2cc(-c3cnc(C4CC4)o3)ccc2C)cc1,.,.,/,.,.,/
CCOc1ccc(C(=O)Nc2cccc3ncccc23)cc1Cl,.,.,.,.,.,.
CC(=O)c1ccc(NC(=O)CCC(=O)OCC(=O)c2cccc([N+](=O)[O-])c2)cc1,.,62,.,.,.,.
CCOC(=O)c1cnc(-n2nc(C)cc2C)nc1Nc1ccc(C)cc1,95.1,.,/,/,.,/
COc1ccc(NC(=O)CSc2nc(O)cc(=O)n2-c2ccc(OC)cc2)cc1,54,.,.,.,.,.
C[C@H]1O[C@H](O[C@H]2[C@H](O)[C@@H](O)[C@@H](O[C@H]3[C@H](O)[C@@H](O)C(O)O[C@@H]3CO)O[C@@H]2CO)[C@H](O)[C@@H](O)[C@@H]1N[C@H]1C=C(CO)[C@@H](O)[C@H](O)[C@H]1O (some centres not stated),.,/,.,.,/,/
CC1=CC(C)(C)N(C(=O)CSc2nnc(-c3ccc(C)cc3)o2)c2ccc(C)cc21,.,.,/,.,.,82
Cc1cccc(NC(=O)CN(CC2CCCO2)C(=O)c2oc3ccccc3c2C)c1C (configuration not stated),/,.,.,.,.,.
Cc1cc(C)cc(NC(=O)c2cccnc2)c1,.,.,.,.,.,.

# Screening data from PubChem.
